Measurements reported in PubChem BioAssay (Tox21).
Results filed as inconclusive are left out. Active and inactive are the calls of the source. Unless noted, the call rests on the fitted dose curve.

Legend:
[1] = qHTS assay to identify small molecule antagonists of the estrogen related receptor signaling pathway with the pleiotropic PPARgamma coactivator (PGC) from Tox21 10K library - cell viability counter screen (AID 1224840; active means well fitted cell-killing curve with a large enough effect in the repeat runs, not every such curve was filed as active; further: nearly all actives have a fitted effect of over 40% in size)
Summary of the method: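 Cell viability is measured by CellTiter-Fluor fluorescence in PGC/ERR cells that receive compounds after a 6-hour attachment period and are then incubated 17.5 hours at 37 C.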

[2] = molecular target: Thyrotropin receptor (Homo sapiens) (UniProt P16473); experiment: qHTS assay to identify small molecule agonists of the thyroid stimulating hormone receptor (TSHR) signaling pathway (AID 1224843); further: nearly all actives have a fitted effect of over 45% in size
Thyrotropin receptor (Homo sapiens), sequence (P16473 whole entry, looked up): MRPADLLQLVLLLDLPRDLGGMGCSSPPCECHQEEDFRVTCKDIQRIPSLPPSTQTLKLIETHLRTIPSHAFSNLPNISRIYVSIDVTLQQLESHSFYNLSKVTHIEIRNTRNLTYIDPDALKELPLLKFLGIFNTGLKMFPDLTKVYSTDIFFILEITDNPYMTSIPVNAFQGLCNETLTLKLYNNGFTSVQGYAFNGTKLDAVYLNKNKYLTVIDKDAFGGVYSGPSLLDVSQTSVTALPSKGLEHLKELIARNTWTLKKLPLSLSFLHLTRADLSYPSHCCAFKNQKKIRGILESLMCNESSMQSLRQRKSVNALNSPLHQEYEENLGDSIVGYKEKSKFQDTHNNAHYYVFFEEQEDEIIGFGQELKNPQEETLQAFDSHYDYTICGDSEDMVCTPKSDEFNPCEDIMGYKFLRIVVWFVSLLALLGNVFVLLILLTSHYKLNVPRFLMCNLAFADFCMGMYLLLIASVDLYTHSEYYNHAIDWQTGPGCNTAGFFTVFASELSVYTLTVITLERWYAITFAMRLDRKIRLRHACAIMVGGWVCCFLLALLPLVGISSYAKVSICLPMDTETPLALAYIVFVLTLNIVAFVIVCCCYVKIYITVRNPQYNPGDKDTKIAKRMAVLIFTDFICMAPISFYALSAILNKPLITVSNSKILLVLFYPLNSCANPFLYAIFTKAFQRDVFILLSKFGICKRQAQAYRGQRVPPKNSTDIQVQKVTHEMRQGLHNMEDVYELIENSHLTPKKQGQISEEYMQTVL
Summary of the method: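 Compounds are titrated over 15 concentrations, in triplicate, onto TSHR-HEK293 cells seeded at 800/well. Plates sit 30 min at room temperature before cAMP-d2 and anti-cAMP cryptate are added; signal is read after a further hour.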

[3] = qHTS assay to identify small molecule agonists of the hypoxia (HIF-1) signaling pathway - cell viability counter screen (AID 1224844); further: nearly all actives have a fitted effect of over 50% in size
Summary of the method: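 Viability counter screen: HRE-bla ME-180 cells plated 5 hrs before compound addition, treated 17 hrs at 37C and 5% CO2, then CellTiter-Glo added after the FRET reporter read; luminescence after 30 min.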

[4] = qHTS assay to identify small molecule agonists of H2AX (AID 1224845; active means well fitted activation curve with a large enough effect in the signal ratio in the repeat runs, not every such curve was filed as active; the % refers to the signal ratio)
Summary of the method: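 Wild-type CHO-K1 cells plated overnight, then exposed 3 hr at 37C to compounds at 15 concentrations (0.76% DMSO). Lysed, then HTRF anti-pH2AX(S139)-cryptate/anti-H2AX-d2 detection after 24 hr at room temperature; emissions 665 and 620 nm.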

[5] = qHTS assay to identify small molecule agonists of the hypoxia (HIF-1) signaling pathway (AID 1224846; active means well fitted activation curve with a large enough effect in the signal ratio in the repeat runs, not every such curve was filed as active; the % refers to the signal ratio)
Summary of the method: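 Agonist mode reporter screen. ME-180 cells stably expressing bla under HRE control received test compounds in DMSO for 17 hrs (37C, 5% CO2), and beta-lactamase activity was then detected with the CCF4-AM FRET substrate.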

[6] = qHTS assay to identify small molecule agonists of H2AX - cell viability counter screen (AID 1224847); further: top concentration of the series differs between compounds; nearly all actives have a fitted effect of over 30% in size
Summary of the method: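 Read-out: CellTiter-Glo luminescence, 30 min RT. Cells: wild-type CHO-K1, 1000/well, 10% FBS, plated overnight at 37C. Treatment: 15 concentrations, 3 hr, 37C, 0.76% DMSO.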

[7] = qHTS assay to identify small molecule antagonists of the estrogen related receptor (ERR) signaling pathway from Tox21 library (AID 1224848; active means well fitted inhibition curve with a large enough effect in the repeat runs; further: nearly all actives have a fitted effect of over 50% in size)
Summary of the method: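 First, 2,000 ERR cells per well were plated and held 6 h at 37 C/5% CO2. Next, compounds in DMSO were pinned in and left 18 h at 37 C. Finally, ONE-Glo was added and luminescence read after 30 min at room temperature.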
On the % scale 0 is the no-effect control and ±100 the full control effect.

C=CC(C)(O)CC/C=C(\C)CC (stereo not drawn)
inactive: outcome [1] | outcome [2] | outcome [3] | outcome [4] | outcome [5] | Potency [6]

Cc1nc([N+](=O)[O-])cn1-c1ccc([N+](=O)[O-])cc1
inactive: outcome [1] | outcome [2] | outcome [3] | outcome [4] | outcome [5] | Potency [6]

CCOC(=O)CCc1ccccc1
inactive: outcome [1] | outcome [2] | outcome [3] | outcome [4] | outcome [5] | Potency [6]

O=c1cc(O)c(Cl)c[nH]1
inactive: outcome [1] | outcome [2] | outcome [3] | outcome [4] | outcome [5] | Potency [6]

CCCCCC(=O)OCC
inactive: outcome [1] | outcome [2] | outcome [3] | outcome [4] | outcome [5] | Potency [6]

CCCCC/C=C/CC(=O)OC
inactive: outcome [1] | outcome [2] | outcome [3] | outcome [4] | outcome [5] | Potency [6]

CCOC(=O)CC#N
inactive: outcome [1] | outcome [2] | outcome [3] | outcome [4] | outcome [5] | Potency [6]

CN[C@@H]1[C@H](O)[C@H](NC)[C@H]2O[C@@]3(O)C(=O)C[C@@H](C)O[C@H]3O[C@@H]2[C@H]1O
inactive: outcome [1] | outcome [2] | outcome [3] | outcome [4] | outcome [5] | Potency [6]

CC(=O)OC(C)(C)Cc1ccccc1
inactive: outcome [1] | outcome [2] | outcome [3] | outcome [4] | outcome [5]

C=CCOc1cc(Cl)ccc1C(=O)NCCN(CC)CC
inactive: outcome [1] | outcome [2] | outcome [3] | outcome [4] | outcome [5] | Potency [6]

C=C(C)[C@@H]1CC[C@@H](C)C[C@@H]1O
inactive: outcome [1] | outcome [2] | outcome [3] | outcome [4] | outcome [5] | Potency [6]

OCCCCCCCl
inactive: outcome [1] | outcome [2] | outcome [3] | outcome [4] | outcome [5] | Potency [6]

CCOC(=O)C(=O)c1csc(NC=O)n1
inactive: outcome [1] | outcome [2] | outcome [3] | outcome [4] | outcome [5] | Potency [6]

SCCSCCS
inactive: outcome [1] | outcome [2] | outcome [3] | outcome [4] | outcome [5]

CCCC(C)CC (stereo not drawn)
inactive: outcome [1] | outcome [2] | outcome [3] | outcome [4] | outcome [5] | Potency [6]

C=C[C@@H](C)CCC=C(C)C
inactive: outcome [1] | outcome [2] | outcome [3] | outcome [4] | outcome [5] | Potency [6]

CCCCCC1Nc2cc(C(F)(F)F)c(S(N)(=O)=O)cc2S(=O)(=O)N1 (stereo not drawn)
inactive: outcome [1] | outcome [2] | outcome [3] | outcome [4] | outcome [5] | Potency [6]

CCOC(=O)OCC/C(SC(=O)OCC)=C(\C)N(C=O)Cc1cnc(C)nc1N
inactive: outcome [1] | outcome [2] | outcome [3] | outcome [4] | outcome [5] | Potency [6]

C=C(C)C(=O)OC1CC(C)CC(C)(C)C1 (stereo not drawn)
inactive: outcome [1] | outcome [2] | outcome [3] | outcome [4] | outcome [5] | Potency [6]

C[C@H](CCC(=O)O)[C@H]1CC[C@H]2[C@@H]3[C@H](O)C[C@@H]4C[C@H](O)CC[C@]4(C)[C@H]3C[C@H](O)[C@]12C
inactive: outcome [1] | outcome [2] | outcome [3] | outcome [4] | outcome [5] | Potency [6]

Cc1ccc(S(=O)(=O)NC(=O)NC2CCCCCCC2)cc1
inactive: outcome [1] | outcome [2] | outcome [3] | outcome [4] | outcome [5] | Potency [6]

O=C1OC(=O)c2ccccc21
inactive: outcome [1] | outcome [2] | outcome [3] | outcome [4] | outcome [5] | Potency [6]

CNC(=O)C(c1ccccc1)c1ccccc1
inactive: outcome [1] | outcome [2] | outcome [3] | outcome [4] | outcome [5] | Potency [6]

CNC(=O)NC
inactive: outcome [1] | outcome [2] | outcome [3] | outcome [4] | outcome [5] | Potency [6]

CCCCC[Si](OCC)(OCC)OCC
inactive: outcome [1] | outcome [2] | outcome [3] | outcome [4] | outcome [5] | Potency [6]

O=C(O)Cc1cccc(-c2cc(CCCCCCc3ccc(O[C@H]4O[C@H](CO)[C@@H](O)[C@H](O)[C@@H]4O)c(-c4cccc(CC(=O)O)c4)c3)ccc2O[C@H]2O[C@H](CO)[C@@H](O)[C@H](O)[C@@H]2O)c1
inactive: viability change, negative = cytotoxic [1] -0.865% [at 0.349 µM] | activation [2] 2.03% [at 0.349 µM] | activity change, negative = cytotoxicity [3] 6.42% [at 0.29 µM] | activation (H2AX phosphorylation) [4] 0.108% [at 0.582 µM] | activation [5] -0.541% [at 0.291 µM] | activity change, negative = cytotoxicity [6] -1.18% [at 0.582 µM]

NS(=O)(=O)c1ccc(Cl)c(S(N)(=O)=O)c1
inactive: outcome [1] | outcome [2] | outcome [3] | outcome [4] | outcome [5] | Potency [6]

O=S(=O)(O)CCO
inactive: outcome [1] | outcome [2] | outcome [3] | outcome [4] | outcome [5] | Potency [6]

O=C1OC(=O)c2cc(Oc3ccc4c(c3)C(=O)OC4=O)ccc21
inactive: outcome [1] | outcome [2] | outcome [3] | outcome [4] | outcome [5] | Potency [6]

CCOC(=O)C(C)(C)C
inactive: outcome [1] | outcome [2] | outcome [3] | outcome [4] | outcome [5] | Potency [6]

CCC1Nc2cc(Cl)c(S(N)(=O)=O)cc2S(=O)(=O)N1 (stereo not drawn)
inactive: outcome [1] | outcome [2] | outcome [4] | outcome [5] | Potency [6]

CC(C)CCCCCCOC(=O)C1CCCCC1C(=O)OCCCCCCC(C)C (stereo not drawn)
inactive: outcome [1] | outcome [2] | outcome [3] | outcome [4] | outcome [5] | Potency [6]

CCCCCCCCCCCCCC(=O)OC
inactive: outcome [1] | outcome [2] | outcome [4] | outcome [5] | Potency [6]

N#CCCOCCOCCC#N
inactive: outcome [1] | outcome [2] | outcome [4] | outcome [5] | Potency [6]

CCCCCCCCCCCCOC(C)=O
inactive: outcome [1] | outcome [2] | outcome [3] | outcome [4] | outcome [5] | Potency [6]

CC1(N)CCC(C(C)(C)N)CC1 (stereo not drawn)
inactive: outcome [1] | outcome [2] | outcome [4] | outcome [5] | Potency [6]

BrC/C=C/CBr
inactive: viability change, negative = cytotoxic [1] 5.69% [at 19 µM] | activation [2] -9.51% [at 19 µM] | activity change, negative = cytotoxicity [3] -5.88% [at 15.8 µM] | activation (H2AX phosphorylation) [4] -0.0482% [at 31.6 µM] | activation [5] -1.18% [at 15.8 µM] | activity change, negative = cytotoxicity [6] 1.6% [at 31.6 µM]

COC(/C=C(\C)CCC=C(C)C)OC
inactive: outcome [1] | outcome [2] | outcome [3] | outcome [4] | outcome [5] | Potency [6]

COCC(=O)Nc1c(I)c(C(=O)NCC(O)CO)c(I)c(C(=O)N(C)CC(O)CO)c1I (stereo not drawn)
inactive: outcome [1] | outcome [2] | outcome [3] | outcome [4] | Potency [6]

CC(=O)N(CC(O)CO)c1c(I)c(C(=O)NCC(O)CO)c(I)c(C(=O)NCC(O)CO)c1I (stereo not drawn)
inactive: outcome [1] | outcome [3] | outcome [4] | outcome [5] | Potency [6]

COC(=O)CCC(=O)O
inactive: outcome [1] | outcome [2] | outcome [3] | outcome [4] | outcome [5] | Potency [6]

Cc1ccc(C(=O)C(=O)O)cc1C
inactive: outcome [1] | outcome [3] | outcome [4] | outcome [5] | Potency [6]

CCC(CO)CO
inactive: outcome [1] | outcome [3] | outcome [4] | outcome [5]

Nc1cc(S(=O)(=O)O)ccc1S(=O)(=O)O
inactive: outcome [1] | outcome [2] | outcome [4] | outcome [5] | Potency [6]

O=S(=O)(O)c1cc(O)ccc1O
inactive: outcome [1] | outcome [2] | outcome [3] | Potency [7]

O=c1[nH]c(=O)c2[nH]c(=O)[nH]c2[nH]1
inactive: viability change, negative = cytotoxic [1] -2.62% [at 8.39 µM] | activation [2] 0.91% [at 8.39 µM] | activation (H2AX phosphorylation) [4] 0.259% [at 14 µM] | activation [5] 0.359% [at 7.01 µM] | activity change, negative = cytotoxicity [6] -1.7% [at 14 µM]

O=C(O)c1ccccc1C(=O)OCc1ccccc1
inactive: outcome [1] | outcome [3] | outcome [4] | outcome [5] | Potency [6]

CC(C)c1ccccc1O
inactive: outcome [1] | outcome [3] | outcome [4] | outcome [5] | Potency [6]

COc1ccc(/C=N/NC(=O)c2ccncc2)cc1OC
inactive: outcome [1] | outcome [2] | outcome [3] | outcome [4] | outcome [5] | Potency [6]

CCC(C)N (stereo not drawn)
inactive: outcome [1] | outcome [3] | outcome [4] | outcome [5] | Potency [6]

COc1cc2c3cc1Oc1cc(ccc1O)C[C@@H]1c4c(cc(OC)c(O)c4Oc4ccc(cc4)C[C@@H]3N(C)CC2)CC[N+]1(C)C
inactive: outcome [1] | outcome [2] | outcome [4] | outcome [5] | Potency [6]

O=C(O)c1c(Cl)ccc(Cl)c1Cl
inactive: outcome [1] | outcome [2] | outcome [3] | outcome [4] | outcome [5] | Potency [6]
